Hits are enriched below; roughly 1.6% of the tested compounds scored in any of these assays.
KCNQ2 inh: KCNQ2 (rat) channel inhibition. 310,000 tested, 1.1% active. O88943. B-score at 10 µM. CHO-K1 KCNQ2, FluxOR thallium flux, 20 min; stronger effect = lower value;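 active = fluorescence ratio B-score at most minus 3 library SDs, with starting brightness B-score within 2 library SDs, cut at about -5.5 in these data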
Target sequence (O88943 whole entry, looked up): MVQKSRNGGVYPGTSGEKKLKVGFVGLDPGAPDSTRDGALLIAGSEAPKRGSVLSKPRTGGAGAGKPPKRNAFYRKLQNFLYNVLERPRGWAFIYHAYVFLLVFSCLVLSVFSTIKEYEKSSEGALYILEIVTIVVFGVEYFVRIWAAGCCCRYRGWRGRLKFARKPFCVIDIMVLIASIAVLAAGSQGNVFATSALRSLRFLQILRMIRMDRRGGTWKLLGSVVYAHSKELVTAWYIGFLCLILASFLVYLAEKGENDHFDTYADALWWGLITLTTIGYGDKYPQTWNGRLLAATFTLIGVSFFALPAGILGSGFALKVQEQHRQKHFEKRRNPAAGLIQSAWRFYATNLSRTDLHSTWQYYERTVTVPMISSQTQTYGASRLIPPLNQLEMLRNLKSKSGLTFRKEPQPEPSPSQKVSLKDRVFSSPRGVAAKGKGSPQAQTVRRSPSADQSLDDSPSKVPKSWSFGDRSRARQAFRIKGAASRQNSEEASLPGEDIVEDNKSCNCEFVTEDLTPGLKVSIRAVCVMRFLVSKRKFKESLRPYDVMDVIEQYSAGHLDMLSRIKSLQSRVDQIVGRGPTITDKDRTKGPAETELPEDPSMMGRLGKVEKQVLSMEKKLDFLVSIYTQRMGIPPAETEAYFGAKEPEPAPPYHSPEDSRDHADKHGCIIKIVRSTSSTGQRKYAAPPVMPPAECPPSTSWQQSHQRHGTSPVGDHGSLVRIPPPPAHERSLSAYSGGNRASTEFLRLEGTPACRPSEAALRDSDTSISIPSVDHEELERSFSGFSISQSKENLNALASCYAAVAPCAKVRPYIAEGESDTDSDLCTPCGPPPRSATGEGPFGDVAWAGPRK
KCNQ2 pot: potentiators of rat KCNQ2 potassium channel; O88943; B-score at 10 µM; AID 2239; CHO-K1 KCNQ2, FluxOR thallium flux fluorescence; stronger effect = higher value; 310,000 tested, 0.54% active;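 active = fluorescence ratio B-score at least 3 SD of library B-scores, with initial fluorescence B-score within 3 of them, cut at about 5.3 in these data; same plate scores as AID 2156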;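 also: B-score of peak minus minimum over baseline fluorescence ratio after K+ and Tl+ stimulus; positive B-score means potentiation of KCNQ2 with more thallium influx and brighter signal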
KCNQ2 block conf: rat KCNQ2 channel inhibition, confirmatory screen. activity change, negative = inhibition, % at 10 µM. KCNQ2-expressing cells, thallium flux; stronger effect = lower value. shares compounds with KCNQ2 inh. 1,000 tested, 57% active;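 also: 0% = vehicle wells and values are ratio percent relative to vehicle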
KCNQ1 spec: KCNQ2 inhibitor that also affects human KCNQ1 channel; KCNQ1-expressing cells, FluxOR thallium flux fluorescence; stronger effect = lower value; 1,000 tested, 15% active; shares compounds with KCNQ2 inh; activity change, negative = inhibition, % at 10 µM;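 active = activity change at least 3 SD of negative controls below their mean in both duplicate wells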;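 also: CHO cells stably transfected with KCNQ1 and depolarized by potassium stimulus; peak minus minimum fluorescence over baseline after thallium addition; 0% = vehicle negative control and -100% = blank without thallium stimulus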
CHO parental ctr: KCNQ2 inhibitor counter-screen hit in parental CHO cells | activity change, % at 10 µM | 1,000 tested, 14% active | shares compounds with KCNQ2 inh | AID 493029 | thallium flux counter-screen; stronger effect = lower value;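 also: 0% = vehicle negative controls with stimulus buffer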
KCNQ2 patch conf: confirmation of rat KCNQ2 potassium channel inhibitors; calls only at 10 µM; KCNQ2-expressing cells, automated patch clamp current; shares compounds with KCNQ2 inh; 550 tested, 49% active
Numbers without * were called inactive; i = inactive; · = no result given; + = active, no number. Unless noted, no rule for the calls is given here.

SMILES	KCNQ2 inh	KCNQ2 pot	others
O=C(Nc1nc(COc2ccccc2)cs1)c1ccccc1F	i	0.02
CC(C)Oc1ccc(C(=O)NC2CCCCC2)cc1	i	·
Cc1ccc(C(=O)/C=C/Nc2cccc([N+](=O)[O-])c2)o1	i	0.96
COc1ccccc1NC(=O)Nc1cc(C(C)C)ccc1C	i	1.2
CC(C)(C)N(Cc1ccccc1)C(=O)COC(=O)c1cccc([N+](=O)[O-])c1	-7*	-7	KCNQ2 block conf=i;KCNQ1 spec=i;CHO parental ctr=i
Cc1c(Nc2ccc(C=O)cc2)c(=O)n(-c2ccccc2)n1C	i	0.87
CCN(CC)c1ccc(NC(=O)c2ccco2)c(C)c1	i	2.9
COc1ccccc1-c1nc2cc(Cl)ccc2c(=O)n1O	i	·
Cc1ccc(N2C(=O)c3ccccc3C2Nc2ccccc2)nc1 (configuration not stated)	i	·
CC1CCCC(C)N1/N=C/c1cc(Br)cc(Br)c1O (configuration not stated)	i	·
CCc1c(C(=O)NC(C)C2CCCO2)csc1C (configuration not stated)	i	·
COc1ccc(-c2ccnc(SCC(=O)c3ccc(OC)c(OC)c3)n2)cc1	i	1.5
O=C(Nc1nc2c(ccc3ccccc32)s1)c1cc([N+](=O)[O-])ccc1N1CCOCC1	-9.6*	-9.6	KCNQ2 block conf=-25%*;KCNQ1 spec=i;CHO parental ctr=i;KCNQ2 patch conf=i
Cn1nnc2cc(C(=O)N3CCN(c4ccccn4)CC3)ccc21	i	·
COc1ccc2nc3oc(C(=O)N4CCN(c5cccc(Cl)c5)CC4)cc3cc2c1	-5.8*	-5.8
O=C(NCC(c1ccco1)N1CCc2ccccc2C1)c1ccc(Cl)cc1 (configuration not stated)	-10*	-10	KCNQ2 block conf=-31%*;KCNQ1 spec=-30%*;CHO parental ctr=-22%*;KCNQ2 patch conf=+
CCCCC(=O)OCc1nc(N)nc(Nc2ccccc2C)n1	i	1.1
COc1cccc(-n2c(SCC(N)=O)nc3ccccc3c2=O)c1	i	0.67
CCN(C(=O)c1cc2c(=O)[nH]c3ccc(C)cc3c2s1)c1ccccc1C	i	0.05
Cc1nc(N2CCN(Cc3ccccc3)CC2)nc2c1C(=O)CC(c1ccco1)C2 (configuration not stated)	-9.6*	-9.6	KCNQ2 block conf=i;KCNQ1 spec=i;CHO parental ctr=i
Cc1ccc(Cl)cc1N1CCN(C(=S)NCc2ccco2)CC1	i	·
Cc1ccc(-c2nc(C(=O)NCC3CCCO3)cc3c2[nH]c2ccccc23)cc1 (configuration not stated)	-12*	-12	KCNQ2 block conf=-28%*;KCNQ1 spec=i;CHO parental ctr=i;KCNQ2 patch conf=i
CCc1ccc2c(c1)C1(C(=O)N2)N2CCCC2C(C(=O)c2ccc3ccccc3c2)C12C(=O)Nc1ccccc12 (configuration not stated)	i	0.8
COc1ccccc1CNC(=O)CSC1=NCCS1	-6.8*	-6.8	KCNQ2 block conf=i;KCNQ1 spec=i;CHO parental ctr=i
Cc1ccccc1CN(C)CC(=O)Nc1ccccc1Oc1ccccc1	-7.5*	-7.5	KCNQ2 block conf=-32%*;KCNQ1 spec=-32%*;CHO parental ctr=-26%*;KCNQ2 patch conf=i
SMILES	KCNQ2 inh	KCNQ2 pot	others
COc1ccc(OCCN(C)Cc2ccccc2)cc1	i	·
COc1cccc(NC(=O)CN(C)C(=O)/C=C/c2cn(-c3ccccc3)nc2-c2ccc(C)cc2)c1	-9.1*	-9.1	KCNQ2 block conf=-22%*;KCNQ1 spec=i;CHO parental ctr=i;KCNQ2 patch conf=i
Cc1cc2nnc(SCC(=O)NCc3cccs3)n2c2ccccc12	i	·
CC(C)(Oc1ccc(Cl)cc1)C(=O)N1CCN(c2ccccn2)CC1	-7.4*	-7.4	KCNQ2 block conf=i;KCNQ1 spec=i;CHO parental ctr=i
CC(C)C(NC(=O)OCc1ccccc1)C(=O)NCc1ccc(C(=O)O)cc1 (configuration not stated)	i	1.3
COc1ccc(S(=O)(=O)N2CCCCCC2)cc1C(=O)N(C)Cc1cccs1	i	1.4
CCCOc1cc(N(CC)CC)ccc1/C=C(/C#N)c1nc2ccc(C)cc2[nH]1	i	·
Cc1cccc(OCC(=O)NNC(=O)C2CCN(c3ncnc4sc(C)c(C)c34)CC2)c1	i	·
COc1ccc(C(=O)C(OC(=O)c2ccccc2)c2ccccc2)cc1 (configuration not stated)	-7*	-7	KCNQ2 block conf=i;KCNQ1 spec=i;CHO parental ctr=i
CC(=O)Oc1ccc([C@@H]2COc3c(ccc4c3C=CC(C)(C)O4)C2)c(OC(C)=O)c1	i	·
CCOc1ccc(S(=O)(=O)N2CCCC(C(=O)NCCN3CCOCC3)C2)cc1Cl (configuration not stated)	i	0.34
Cc1cccc(NC(=O)c2ccc(COc3cccc4ccccc34)o2)n1	-8.8*	-8.8	KCNQ2 block conf=-38%*;KCNQ1 spec=-34%*;CHO parental ctr=-28%*;KCNQ2 patch conf=i
CCN(Cc1ccccc1)C(c1ccc(C)cc1)c1nnnn1C(C)(C)CC (configuration not stated)	-8.8*	-8.8	KCNQ2 block conf=-28%*;KCNQ1 spec=i;CHO parental ctr=i;KCNQ2 patch conf=i
CCOC(=O)c1c(CSC(=N)N)n(C)c2cc(Br)c(OC(C)=O)cc12	i	·
Cc1ccnc(NCc2cccc3ccccc23)c1	-6.9*	-6.9	KCNQ2 block conf=-40%*;KCNQ1 spec=-29%*;CHO parental ctr=-28%*
Cc1cc2c(ncn2Cc2ccccc2)c([N+](=O)[O-])c1C	i	·
CC(C)(C)OC(=O)N[C@@H](Cc1ccccc1)c1nnc(S(=O)(=O)Cc2cccc(F)c2)o1	i	·
Cc1cc(C)nc(SCC(=O)N/N=C/c2cccc([N+](=O)[O-])c2)n1	i	·
Cc1ccc(NC(=O)C(NC2CCCc3ccccc32)c2ccccc2)cc1Cl (configuration not stated)	-8.9*	-8.9	KCNQ2 block conf=i;KCNQ1 spec=i;CHO parental ctr=i
O=c1[nH]c(C(F)(F)F)nc2ccccc12	i	0.68
C=CCn1c(SCC(N)=O)nc2sc3c(c2c1=O)CCC3	-9.3*	-9.3	KCNQ2 block conf=i;KCNQ1 spec=i;CHO parental ctr=i
CCN(CC)c1ccc(S(=O)(=O)N2CCOCC2)cc1NC(=O)COC(=O)/C=C/c1ccc(C)o1	i	·
O=C(/C=C/c1ccc(Cl)cc1)N(Cc1ccccc1)c1ccccn1	-8.3*	-8.3	KCNQ2 block conf=-31%*;KCNQ1 spec=i;CHO parental ctr=i;KCNQ2 patch conf=+
NC(=O)C1CCN(Cc2cccc(OCc3ccccc3)c2)CC1	i	0.01
CC(=O)Nc1ccc(S(=O)(=O)N(Cc2ccccc2)c2ccccn2)cc1	i	·
SMILES	KCNQ2 inh	KCNQ2 pot	others
Cc1ccccc1OCC(=O)N1N=C(C(F)(F)F)CC1(O)C(C)(C)C (configuration not stated)	-8.2*	-8.2	KCNQ2 block conf=i;KCNQ1 spec=i;CHO parental ctr=i
Cn1cc(Cl)c(-c2n[nH]c(=S)n2C2CCCCC2)n1	i	2
CCN1C(=O)CSC1=NC12CC3CC(CC(C3)C1)C2	-7.8*	-7.8	KCNQ2 block conf=-32%*;KCNQ1 spec=-30%*;CHO parental ctr=-30%*;KCNQ2 patch conf=i
Brc1cccc(CNc2nc3ccccc3n2CCN2CCOCC2)c1	-8.4*	-8.4	KCNQ2 block conf=i;KCNQ1 spec=i;CHO parental ctr=i
Cc1ccc(S(=O)(=O)n2nc(-c3ccc(Cl)cc3)nc2NCc2ccco2)cc1	-9.3*	-9.3	KCNQ2 block conf=i;KCNQ1 spec=i;CHO parental ctr=i
CN(C(=O)CSc1ncnc2scc(-c3ccccc3)c12)C1CCS(=O)(=O)C1 (configuration not stated)	i	0.37
COc1ccc(CCNC(=O)c2cc(=O)c3cc(C)ccc3o2)cc1OC	i	2.5
COc1ccc(C(=O)CCN2CCN(c3ccccc3F)CC2)cc1	i	·
COCCN(Cc1ccccc1)C(=O)c1cc(-c2ccc(OC)c(OC)c2)nc2ccccc12	-8.9*	-8.9	KCNQ2 block conf=-30%*;KCNQ1 spec=i;CHO parental ctr=i;KCNQ2 patch conf=+
Nc1nc2c(Cl)cc(Cl)cc2s1	i	0.89

Assay outcomes from PubChem BioAssay.
